Test results reported in PubChem BioAssay.
Active and inactive are the calls of the source.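 How the source made its calls, unless noted: active means compound raises GLP1 secretion from the human gut endocrine cells, with no numeric limit stated; inactive means the rest.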 Residues, ends and D or L forms follow the SMILES beside them.

Legend:
[1] = stimulators of nuclear beta-catenin in C2C12, primary screen, imaging, WNT3A-conditioned medium, mouse C2C12, NPC library (AID 1117326; in the data active means nuclear beta-catenin stimulation mostly above about 4.2%, no sharp cut-off; inactive means mostly below about 10%; further: reference of the scale not given here); conditions: stronger effect = higher value
[2] = stimulators of insulin release from INS-1E, primary screen, cell-based, 5 mM glucose, NPC library (AID 1117329;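 active means compound raises insulin release from rat beta cells at 5 mM glucose, no numeric limit stated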; further: reference of the scale not given here); conditions: rat INS-1E insulin secretion, at 10 µM, stronger effect = higher value
[3] = growth inhibition of GSK3B-pretreated HCT116 cells – cell-based, CellTiter-Glo, 0.2 to 20 µM (AID 1117336;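 active means compounds lowering colon cancer cell viability after pretreatment blocking the GSK3B kinase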); conditions: HCT116 viability after GSK3B inhibitor, at 20 µM, stronger effect = higher value
[4] = inhibition of endothelial tube formation, primary screen, imaging, VEGF stimulated, CD31 staining, tube area, NPC library (AID 1117340;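 active means compound that reduces growth-factor-driven endothelial tube area in a mixed cell culture, no cutoff stated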); conditions: VEGF-stimulated ADSC/ECFC co-culture, at 10 µM, stronger effect = higher value
[5] = glucagon-like peptide 1 release enhancers, primary assay, NCI-H716 cell line, NPC library (AID 1117341); conditions: NCI-H716 cells, at 10 µM, stronger effect = higher value; further: reference of the scale not given here
[6] = HCT116 colon cancer cell growth inhibition, primary screen, CellTiter-Glo luminescence, NPC library (AID 1117342;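 active means compounds that lower survival of HCT116 colon cancer cells in the luminescence readout, no numeric limit stated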); conditions: at 20 µM (top of the series)
[7] = CellTiter-Glo luminescent readout of SW480 viability loss, NPC library primary (AID 1117343;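 active means compounds that lower viability of the colon cancer cells in the luminescence readout, with no numeric limit stated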); conditions: CellTiter-Glo luminescence; at 20 µM (top of the series)
[8] = decreased DLD-1 cellular survival, CellTiter-Glo luminescent readout, NPC compound collection, primary HTS (AID 1117346;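 active means compounds that lower survival of DLD-1 colon cancer cells in the luminescence readout, no cutoff given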); conditions: DLD-1 viability, CellTiter-Glo luminescence; at 20 µM (top of the series)

O=P(O)(O)C(Sc1ccc(Cl)cc1)P(=O)(O)O
inactive: nuclear beta-catenin stimulation ([1]; at 10 µM) 1.7% | insulin secretion stimulation [2] 3.9% | viability decrease [3] -2.7% | tube area decrease [4] 1% | GLP1 secretion stimulation [5] -2.7% | inhibition of viability [6] 4.3% | viability decrease (inhibition) [7] 2.6% | viability decrease (inhibition) [8] 2%
1.6%: nuclear beta-catenin stimulation ([1]; stimulation, at 2 µM)

O=C1[C@@H]2[C@H]3CC[C@H](C3)[C@@H]2C(=O)N1CCCCN1CCN(c2ncccn2)CC1
34.2%: nuclear beta-catenin stimulation ([1]; stimulation, at 2 µM)
inactive: nuclear beta-catenin stimulation ([1]; at 10 µM) 10% | insulin secretion stimulation [2] 3.2% | viability decrease [3] -0.8% | tube area decrease [4] 0.8% | GLP1 secretion stimulation [5] 1.5% | inhibition of viability [6] 45.5% | viability decrease (inhibition) [7] 12.8% | viability decrease (inhibition) [8] 1.2%

CCCc1ccc(C(=O)O)cc1
inactive: nuclear beta-catenin stimulation ([1]; at 10 µM) -2% | insulin secretion stimulation [2] 0.6% | viability decrease [3] -19.9% | tube area decrease [4] 0.8% | GLP1 secretion stimulation [5] 1.1% | inhibition of viability [6] 7.9% | viability decrease (inhibition) [7] 12.9% | viability decrease (inhibition) [8] 11.8%
2.4%: nuclear beta-catenin stimulation ([1]; stimulation, at 2 µM)

CCCc1ccc(OCC(=O)N2CCN(C(=O)COc3ccc(CCC)cc3OC)CC2)c(OC)c1
inactive: nuclear beta-catenin stimulation ([1]; at 10 µM) 0.8% | insulin secretion stimulation [2] 2.6% | viability decrease [3] -50.5% | GLP1 secretion stimulation [5] 10.9% | inhibition of viability [6] 48.2%
active: tube area decrease [4] 43.5% | viability decrease (inhibition) [7] 97.2% | viability decrease (inhibition) [8] 101%
2.5%: nuclear beta-catenin stimulation ([1]; stimulation, at 2 µM)

NC(=O)NNc1ccccc1
0.7%: nuclear beta-catenin stimulation ([1]; stimulation, at 2 µM)
inactive: nuclear beta-catenin stimulation ([1]; at 10 µM) 3.2% | insulin secretion stimulation [2] -1.9% | viability decrease [3] -9.75% | tube area decrease [4] 16% | GLP1 secretion stimulation [5] 1.4% | inhibition of viability [6] -3% | viability decrease (inhibition) [7] 30.5% | viability decrease (inhibition) [8] 7.45%

CCOc1ccc(NS(=O)(=O)c2ccc(N)cc2)nn1
0.4%: nuclear beta-catenin stimulation ([1]; stimulation, at 2 µM)
inactive: nuclear beta-catenin stimulation ([1]; at 10 µM) -0.3% | insulin secretion stimulation [2] -0.2% | viability decrease [3] 1.55% | tube area decrease [4] -25.2% | GLP1 secretion stimulation [5] 2.6% | inhibition of viability [6] -1.7% | viability decrease (inhibition) [7] 29.4% | viability decrease (inhibition) [8] 4.15%

CN=C(N)NC(=O)Nc1c(C)cccc1C
active: viability decrease (inhibition) [7] -1.5%
inactive: nuclear beta-catenin stimulation ([1]; at 10 µM) -1.8% | insulin secretion stimulation [2] -1.2% | viability decrease [3] -12.4% | tube area decrease [4] -1.8% | GLP1 secretion stimulation [5] -0.6% | inhibition of viability [6] 11.3% | viability decrease (inhibition) [8] -0.9%
-0.4%: nuclear beta-catenin stimulation ([1]; stimulation, at 2 µM)

OC[C@H]1O[C@@H]2O[C@H]3[C@H](O)[C@@H](O)[C@@H](O[C@H]4[C@H](O)[C@@H](O)[C@@H](O[C@H]5[C@H](O)[C@@H](O)[C@@H](O[C@H]6[C@H](O)[C@@H](O)[C@@H](O[C@H]7[C@H](O)[C@@H](O)[C@@H](O[C@H]8[C@H](O)[C@@H](O)[C@@H](O[C@H]1[C@H](O)[C@H]2O)O[C@@H]8CO)O[C@@H]7CO)O[C@@H]6CO)O[C@@H]5CO)O[C@@H]4CO)O[C@@H]3CO
inactive: nuclear beta-catenin stimulation ([1]; at 10 µM) 0.1% | insulin secretion stimulation [2] 1.1% | viability decrease [3] -5.9% | tube area decrease [4] 2.3% | GLP1 secretion stimulation [5] -1.9% | inhibition of viability [6] 1.17% | viability decrease (inhibition) [7] 21% | viability decrease (inhibition) [8] -3.7%
0.5%: nuclear beta-catenin stimulation ([1]; stimulation, at 2 µM)

COc1ccc(OC(=O)N(CC(=O)O)Cc2ccc(OCCc3nc(-c4ccccc4)oc3C)cc2)cc1
inactive: nuclear beta-catenin stimulation ([1]; at 10 µM) 1% | insulin secretion stimulation [2] -0.3% | tube area decrease [4] -9%
active: viability decrease [3] 100% | GLP1 secretion stimulation [5] 51.7% | inhibition of viability [6] 86.4% | viability decrease (inhibition) [7] 105% | viability decrease (inhibition) [8] 91.5%
-0.5%: nuclear beta-catenin stimulation ([1]; stimulation, at 2 µM)

CC(=O)N[C@@H](CO)C(=O)N[C@@H](CC(=O)O)C(=O)N[C@@H](CCCCN)C(=O)N1CCC[C@H]1C(=O)O (Ac-SDKP-OH)
inactive: nuclear beta-catenin stimulation ([1]; at 10 µM) 0.3% | insulin secretion stimulation [2] 1.8% | viability decrease [3] -7.1% | tube area decrease [4] -14.3% | GLP1 secretion stimulation [5] -1.6% | inhibition of viability [6] -0.1% | viability decrease (inhibition) [7] -6% | viability decrease (inhibition) [8] 7%
0.6%: nuclear beta-catenin stimulation ([1]; stimulation, at 2 µM)

NC[C@H]1O[C@H](O[C@@H]2[C@@H](O)[C@@H](O[C@H]3O[C@H](CO)[C@@H](O)[C@H](N)[C@@H]3O)[C@H](N)C[C@@H]2N)[C@H](O)[C@@H](O)[C@H]1O
-0.6%: nuclear beta-catenin stimulation ([1]; stimulation, at 2 µM)
inactive: nuclear beta-catenin stimulation ([1]; at 10 µM) -1.2% | insulin secretion stimulation [2] -0.8% | viability decrease [3] -36.2% | tube area decrease [4] -10.7% | GLP1 secretion stimulation [5] -0.1% | inhibition of viability [6] -13.3% | viability decrease (inhibition) [7] -2.1% | viability decrease (inhibition) [8] -23.8%

CCCCCCCCCCCCCC(=O)OC(C)C
-0.6%: nuclear beta-catenin stimulation ([1]; stimulation, at 2 µM)
inactive: nuclear beta-catenin stimulation ([1]; at 10 µM) 1.2% | insulin secretion stimulation [2] 0.9% | viability decrease [3] -8.2% | tube area decrease [4] -9.5% | GLP1 secretion stimulation [5] -0.1% | inhibition of viability [6] 8.25% | viability decrease (inhibition) [7] 7.7% | viability decrease (inhibition) [8] 24.3%
